Myeloid diff 2 = induction of myeloid progenitor differentiation, primary screen, cell-based, flow cytometry, MLPCN library | calls only at 10 µM | ER-HoxA9 myeloid progenitors, lysozyme-GFP differentiation | 360,000 compounds, 1% hits;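 active means normalized GFP-positive differentiation at or above the plate's own cutoff, the solvent-only control mean plus 3 SD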;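 further: cells exposed to compound for four days before flow analysis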
TLR9-MyD88 block = inhibitors of TLR9-MyD88 association in cells, primary screen, cell-based, CHO, BLA complementation, fluorescence; inhibition, % at 4.98 µM; 340,000 compounds, 0.21% hits; CCF4 FRET ratio;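 active means inhibition above the mean over all tested compounds plus 3 SD, cut at about 21% in these data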
NOD2-RIPK2 inh = NOD2-RIPK2 binding disruptors in cells, primary screen, fluorescence, CHO cells, BLA complementation | CCF4 ratio | Receptor-interacting serine/threonine-protein kinase 2 (Homo sapiens), O43353 | AID 624267, 2012 | inhibition, % at 4.98 µM | 360,000 compounds, 0.38% hits; in the data active means inhibition above about 21%
ABCB6 inh MLPCN = ABCB6 transporter inhibitors, primary screen, K562-ABCB6 cells, flow cytometry, MLPCN library | ATP-binding cassette sub-family B member 6 (Homo sapiens), Q9NP58 | K562-ABCB6 porphyrin accumulation, 1 h; stronger effect = lower value | fluorescence ratio to DMSO, % at 10 µM | 360,000 compounds, 0.19% hits;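 active means fluorescence ratio to DMSO below 75%, the collection mean minus 3 SD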;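 further: signal is porphyrin accumulated inside mitochondria; lower ratio means ABCB6 inhibition with less porphyrin fluorescence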
TLR4 MyD88 comp = inhibitors of TLR4-MyD88 association in cells, primary screen, cell-based, HeLa CL3-4, BLA complementation, FRET ratio. Toll-like receptor 4 (Homo sapiens) + Myeloid differentiation primary response protein …. HeLa CL3-4 TLR4/MyD88 BLA complementation. inhibition, % at 8.4 µM. 200,000 compounds, 0.18% hits; in the data active means inhibition above about 25%
Myeloid diff = inducers of myeloid progenitor differentiation, confirmation, cell-based, GFP/Mac1 flow cytometry, cherry pick 01. shares compounds with Myeloid diff 2. calls only. AID 651706, 2012. 2,300 compounds, 2% hits. ER-HoxA9 myeloid progenitors, GFP/Mac1 double-positive flow;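 active means share of green or green-and-red cells above 9 and 9% in run 1 or 4 and 3% in run 2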
GFP autofluor = compound fluorescence in myeloid differentiation counter-screen | shares compounds with Myeloid diff 2 | ER-HoxA9 myeloid progenitors, no estrogen, GFP autofluorescence flow cytometry; vehicle wells 0%, positive control 100% | fluorescence response, % (concentration not given with the values) | 2,300 compounds, 7.4% hits;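 active means over 5% cells positive for green fluorescent reporter, or over 2% positive for both it and APC stain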
Numbers stand for hits; i = inactive; nt = no result shown; + = active, no number. Hits are enriched below; roughly 1.7% of the tested compounds scored in any of these assays.

SMILES	Myeloid diff 2	TLR9-MyD88 block	NOD2-RIPK2 inh	ABCB6 inh MLPCN	TLR4 MyD88 comp	Myeloid diff	GFP autofluor
CN1C(=O)C[N+]([O-])=C(c2ccccc2)c2cc(Cl)ccc21	i	i	i	i	nt	nt	nt
O=c1[nH]c(=S)[nH]c(O)c1/C=C1/C=c2ccccc2=N1	+	i	i	i	nt	i	16.2
CN(C)P1(=O)N(C)CCN1C	i	nt	i	i	nt	nt	nt
C=CCc1ccc(OC)cc1	i	i	i	i	nt	nt	nt
C[C@@H]1CN([C@@H](C)CO)C(=O)CCCn2cc(nn2)CO[C@H]1CN(C)C(=O)Oc1cccc2ccccc12	i	i	i	i	nt	nt	nt
O=C1NCN(c2ccccc2)C12CCN(C(CCc1ccccc1)c1nnnn1C1CCCCC1)CC2 (stereo not drawn)	i	nt	i	i	nt	nt	nt
CCCCCN1C(=O)c2ccccc2[C@@]2(C(=O)OCC)Cc3cc(OC)ccc3[C@@H]12	+	nt	i	i	nt	i	i
CC(C)C(O)(C(=O)OCC1=CCN2CCC(O)C12)C(C)O (stereo not drawn)	i	nt	i	i	nt	nt	nt
CCOC(=O)[C@]12Cc3ccccc3[C@H]1N(CCC(=O)OC)C(=O)c1ccccc12	+	nt	i	i	nt	i	i
O=C1NCN(c2ccccc2)C12CCN(C(c1cc3ccccc3o1)c1nnnn1C1CCCCC1)CC2 (stereo not drawn)	i	nt	i	i	nt	nt	nt
CC(C)(C)c1cc([N+](=O)[O-])cc(C(C)(C)C)c1O	nt	nt	nt	nt	i	nt	nt
C=C1C2[C@H](OC(C)=O)[C@@H]3CC(=O)[C@]4(C)OC[C@@]3(C)[C@@]4(O)[C@@H](OC(C)=O)[C@H](OC(C)=O)[C@@]2(COC(=O)c2ccccc2)[C@@H](OC(C)=O)C[C@@H]1O (stereo partly drawn)	i	i	i	i	nt	i	i
CC1CCCC(NC(=O)COC(=O)c2cn(C)c3ccccc23)C1C (stereo not drawn)	i	i	i	i	nt	nt	nt
O=C(NN=Cc1ccc(N(CCCl)CCCl)cc1)c1cc(=O)[nH]c(=O)[nH]1	i	i	i	i	nt	nt	nt
COc1ccc(-n2c(O)c(/C=C/C=Nc3ccccc3)c(=O)[nH]c2=O)cc1	i	i	i	i	i	i	97.2
O=C1NC(=O)N(Cc2ccc(F)cc2)C(=O)/C1=C\c1ccc(N2CCCC2)cc1	+	i	i	i	nt	i	i
COc1ccc(CN2CCN(Cc3ccccc3)CC2)c(OC)c1	i	i	i	i	i	i	i
Cc1ccc(C(=O)Nc2ccc(Cl)cc2C(=O)c2ccccc2)cc1	i	i	i	i	i	i	5.1
COc1ccc(-c2ccc3c(c2)CNCc2cnnn2-3)cc1	i	nt	i	i	nt	nt	nt
O=C1NC(=O)N(CCC2=CCCCC2)C(=O)/C1=C\c1cccs1	i	i	i	i	i	i	i
CCCCCCC(=O)N/N=C/c1c(O)n(C2CC2)c(=S)[nH]c1=O	i	i	i	i	nt	nt	nt
C=CCn1c(O)c(C=NCCCOc2ccc(CC)cc2)c(=O)[nH]c1=S	+	i	i	i	i	i	i
O=c1[nH]c2ccccc2n1C1CCN(C(CCc2ccccc2)c2nnnn2-c2ccc3c(c2)OCCO3)CC1 (stereo not drawn)	i	nt	i	i	nt	nt	nt
Cc1ccc(-n2c(O)c(/C=C/C=Nc3ccccc3)c(=O)[nH]c2=O)cc1	i	i	i	i	i	i	i
O=C(Cc1cc(=O)oc2cc(O)ccc12)NN=Cc1ccc(N(CCCl)CCCl)cc1	i	i	i	i	nt	i	i
SMILES	Myeloid diff 2	TLR9-MyD88 block	NOD2-RIPK2 inh	ABCB6 inh MLPCN	TLR4 MyD88 comp	Myeloid diff	GFP autofluor
O=C(CCC(=O)N1C[C@H]2C[C@@H](C1)c1cccc(=O)n1C2)NCc1ccc(F)cc1	i	i	i	i	nt	nt	nt
CCOC(=O)[C@]12Cc3cc(C)ccc3[C@H]1N(CCC(=O)OC)C(=O)c1cc(OC)ccc12	i	nt	i	i	nt	nt	nt
OC(c1ccccc1)(c1ccccc1)c1ccncc1	+	i	i	i	i	i	i
CCC(C)C1NC(=O)C(NC(=O)C(CC(C)C)N(C)C(=O)C2CCCN2C(=O)C(C)O)C(C)OC(=O)C(Cc2ccc(OC)cc2)N(C)C(=O)C2CCCN2C(=O)C(CC(C)C)NC(=O)[C@H](C)C(=O)[C@H](C(C)C)OC(=O)CC1O (stereo partly drawn)	nt	i	i	i	nt	nt	nt
CCOC(=O)c1c(NC(=O)c2c(N)n(CCCOC)c3nc4ccccc4nc23)sc2c1CCCC2	i	i	i	i	i	i	i
Cn1ccnc1P(=S)(c1nccn1C)c1nccn1C	+	i	i	i	i	i	i
O=c1[nH]c(=O)n(C2CCCCC2)c(O)c1/C=C/C=Nc1ccccc1	+	i	i	i	nt	i	7.5
O=C(/C=C/c1ccc2c(c1)OCO2)c1c(O)n(CCc2ccccc2)c(=O)[nH]c1=O	i	nt	i	i	nt	nt	nt
O=C(CCC(=O)N1CC2C[C@@H](C1)Cn1c2cccc1=O)NCCc1ccccc1F	i	i	i	i	nt	i	i
Cc1ccccc1C1=NCC(=O)N(CC(=O)NCc2ccco2)c2sc3c(c21)CCCC3	i	i	i	i	i	i	i
O=C(CCN1CC1)OCCOC(=O)CCN1CC1	i	i	i	i	nt	nt	nt
COC(=O)C1=C(c2ccc(Cl)c(C(F)(F)F)c2)C[C@@H]2CC[C@H]1N2C(=O)NCCOc1ccccc1Cl	i	i	i	i	nt	nt	nt
Cc1cc(C)cc(N2C(=O)NC(=O)/C(=C\c3cccn3-c3ccc(Cl)cc3)C2=O)c1	i	i	i	i	i	i	i
C=CCn1c(O)c(/C=C/C=Nc2ccccc2)c(=O)[nH]c1=O	i	i	i	i	i	nt	nt
Cc1cccc2c1=NC(=O)/C(=C/c1c(O)[nH]c(=O)[nH]c1=O)C=2	i	i	i	i	i	nt	nt
O=C(/C=C/c1ccccc1)c1c(O)n(CCc2ccccc2)c(=O)[nH]c1=O	+	i	i	i	i	i	i
CCOC(=O)[C@]12Cc3ccccc3[C@H]1N(Cc1ccccc1)C(=O)c1ccccc12	i	i	i	i	nt	nt	nt
O=C1NC(=O)N(Cc2ccccc2)C(=O)/C1=C/C=C/c1ccco1	i	i	i	i	nt	i	i
CCCCCCC(=O)N/N=C/c1c(O)n(C(C)CC)c(=S)[nH]c1=O (stereo not drawn)	i	i	i	i	nt	i	i
O=c1[nH]c(=O)n(-c2ccccc2)c(O)c1/C=C/C=Nc1ccccc1	i	i	i	i	i	nt	nt

High-throughput results (PubChem BioAssay)
